hgDAF12 agonist – H. glycines DAF-12 receptor agonists, primary screen, cell-based, luminescence, HEK293, GAL4 fusion, UAS-luciferase. HEK293 GAL4-hgDAF12 UAS-luciferase reporter, agonist luminescence; normalized to butyrate control. Nuclear hormone receptor DAF-12 (Heterodera glycines), GAL4 fusion. 1.8% of 370,000 active. activation, % at 6.8 µM. AID 687014, 2013;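 active = activation above a cutoff set at the mean of all screened compounds plus 3 SD, cut at about 10% in these data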;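 note: 0% = DMSO wells and 100% = sodium butyrate wells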
hcDAF12 agonist – H. contortus DAF-12 nuclear receptor activators, primary screen, cell-based, luminescence, HEK293, lit1-tk-luc reporter; HEK293 hcDAF-12 lit1-tk-luc reporter; 0% DMSO, 100% Δ7-dafachronic acid; activation, % at 6.8 µM; 1.4% of 370,000 active;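 active = activation above the mean of all tested compounds plus 3 SD, cut at about 5.5% in these data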;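 note: 100% = response to 3 µM Δ7-dafachronic acid high control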
DAX1 inh-1 – DAX1 (NR0B1) inhibitors on StAR promoter, primary screen, cell-based, luminescence, SF-1 (NR5A1), full-length DAX-1. HEK293T StAR-luciferase reporter, SF-1/DAX-1 repression relief. 1.1% of 370,000 active. AID 652010, 2013. inhibition, % at 6.8 µM;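 active = inhibition above the mean over all tested compounds plus 3 SD, cut at about 3.6% in these data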;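 note: 0% = DAX-1 cells with DMSO and 100% = cells lacking DAX-1 with DMSO; higher inhibition means more luminescence from relief of DAX-1 repression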
DAX1 inh-2 – DAX1 (NR0B1) inhibitors, primary screen, cell-based, HEK293, Gal4-DAX1, luciferase luminescence | Nuclear receptor subfamily 0 group B member 1 (Homo sapiens), P51843 | HEK293 Gal4-DAX1 luciferase reporter | inhibition, % at 6.75 µM | 0.99% of 340,000 active | AID 504766, 2011;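 active = inhibition above the mean over all tested compounds plus 3 SD, cut at about 4.2% in these data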;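 note: 0% = DAX1-transfected cells with DMSO and 100% = empty-vector control cells with DMSO; inhibition shows as a rise in luminescence from relieved DAX1 repression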
Target sequence (P51843 207-470 limits assumed): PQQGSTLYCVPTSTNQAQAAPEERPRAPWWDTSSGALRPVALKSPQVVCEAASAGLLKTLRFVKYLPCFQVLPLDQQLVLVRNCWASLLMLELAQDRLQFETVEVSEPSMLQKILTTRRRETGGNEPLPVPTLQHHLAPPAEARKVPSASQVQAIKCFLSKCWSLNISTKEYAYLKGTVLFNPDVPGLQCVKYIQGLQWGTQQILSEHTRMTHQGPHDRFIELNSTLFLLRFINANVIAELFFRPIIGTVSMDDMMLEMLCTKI
ssDAF-12 act – S. stercoralis DAF-12 nuclear receptor activators, primary screen, cell-based, luminescence, HEK293, GRIP1 co-expression, lit1-tk-luc; Nuclear hormone receptor DAF-12 (Strongyloides stercoralis); HEK293 ssDAF-12/GRIP1 lit1-tk-luc reporter; % of 3 µM dafachronic acid response; activation, % at 6.8 µM; 1% of 370,000 active; AID 652126, 2013;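 active = activation above the mean over all tested compounds plus 3 SD, cut at about 0.9% in these data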;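 note: 0% = DMSO-only wells and 100% = 3 µM delta7-dafachronic acid wells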
SMARCA2 activ – SMARCA2 (BRM) function activators, primary screen, cell-based, luminescence, high throughput. MG213 cells, MMTV-luciferase reporter, dexamethasone, overnight. activation, % at 9.1 µM. 1% of 370,000 active. AID 652017, 2013; in the data active = activation above about 7.8%;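 note: 0% = vehicle wells and 100% = reference activator wells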
* = called active by the depositor. In the library only some 4.8% were active in any assay of this set; here they are far more common.

Results for O=C(CN(Cc1ccco1)C(=O)c1cccc(F)c1)Nc1ccccc1C(F)(F)F ?
hgDAF12 agonist: 0; hcDAF12 agonist: 0; DAX1 inh-1: 3.7*; DAX1 inh-2: 1; ssDAF-12 act: -1; SMARCA2 activ: -2

What do the screens show for `O=S(=O)(c1ccc(Cl)cc1)N1CCN=C1SCc1ccc(Cl)c(Cl)c1`?
hgDAF12 agonist: -3; hcDAF12 agonist: 2; DAX1 inh-1: 0; DAX1 inh-2: 0; ssDAF-12 act: -1; SMARCA2 activ: -3

How did CC(=O)c1cccc(NS(=O)(=O)c2ccc(N/C=C\C(=O)c3ccc(C)cc3)cc2)c1 do in these assays?
hgDAF12 agonist: 3; hcDAF12 agonist: 1; DAX1 inh-1: 1; DAX1 inh-2: -3; ssDAF-12 act: 0; SMARCA2 activ: 2

Results for Cn1nccc1-c1coc2c(C(=O)NCc3ccccc3)cccc12 ?
hgDAF12 agonist: 4; hcDAF12 agonist: 0; DAX1 inh-1: -1; ssDAF-12 act: -1; SMARCA2 activ: 1

What do the screens show for `CC(C)CN(CC(C)C)c1nnc(N)s1`?
hgDAF12 agonist: -2; hcDAF12 agonist: -2; DAX1 inh-1: 0; DAX1 inh-2: 5.9*; ssDAF-12 act: -1; SMARCA2 activ: 3

How did Fc1ccc(CNCC2CCCO2)cc1 (stereo not drawn) do in these assays?
hgDAF12 agonist: -1; hcDAF12 agonist: 0; DAX1 inh-1: 0; DAX1 inh-2: 4.3*; ssDAF-12 act: -1; SMARCA2 activ: -2

How did Cn1cnc([N+](=O)[O-])c1S(=O)(=O)Oc1ccc(Cl)cc1 do in these assays?
hgDAF12 agonist: -2; hcDAF12 agonist: 2; DAX1 inh-1: -3; DAX1 inh-2: -1; ssDAF-12 act: -2; SMARCA2 activ: -1

Results for CCCCn1c(N)c(N(CCOC)C(=O)c2cc(-c3ccccc3)nc3ccccc23)c(=O)[nH]c1=O ?
hgDAF12 agonist: 2; hcDAF12 agonist: 1; DAX1 inh-1: 2; DAX1 inh-2: 7.0*; ssDAF-12 act: 0; SMARCA2 activ: -2

Results for O=S1(=O)N=C(N/N=C/c2cccs2)c2ccccc21 ?
hgDAF12 agonist: 1; hcDAF12 agonist: -1; DAX1 inh-1: 0; DAX1 inh-2: 4.5*; ssDAF-12 act: -1; SMARCA2 activ: 0

What do the screens show for `O=C(CSc1ccccc1)Nc1nccs1`?
hgDAF12 agonist: 6; hcDAF12 agonist: 1; DAX1 inh-1: 0; DAX1 inh-2: -1; ssDAF-12 act: 0; SMARCA2 activ: 0

Results for COc1ccc(Cc2c(-c3cccc(Cl)c3)nc3ccc(C)cn23)c(C)c1 ?
hgDAF12 agonist: 10; hcDAF12 agonist: 1; DAX1 inh-1: 4.0*; ssDAF-12 act: 0; SMARCA2 activ: 4

Results for CC1(C)CC(=O)C=C(c2ccc(-c3ccc(S(C)(=O)=O)cc3)cc2)C1=O ?
hgDAF12 agonist: 7; hcDAF12 agonist: -1; DAX1 inh-1: -1; DAX1 inh-2: -1; ssDAF-12 act: -1; SMARCA2 activ: -1

Results for CCn1c(CC(=O)Nc2ccccc2F)nnc1SCC(=O)NC1CCCC1 ?
hgDAF12 agonist: 1; hcDAF12 agonist: -2; DAX1 inh-1: 0; DAX1 inh-2: -1; ssDAF-12 act: -1; SMARCA2 activ: -2

Results for Cn1c(COc2ccc(Cl)cc2)nnc1SCC(=O)NC1CC1 ?
hgDAF12 agonist: 0; hcDAF12 agonist: 0; DAX1 inh-1: 0; DAX1 inh-2: 0; ssDAF-12 act: -2; SMARCA2 activ: 0

What do the screens show for `CC(NC(=O)CCN1C(=O)c2ccccc2C1=O)c1ccccc1` (stereo not drawn)?
hgDAF12 agonist: 0; hcDAF12 agonist: 2; DAX1 inh-1: 0; DAX1 inh-2: 4.5*; ssDAF-12 act: -1; SMARCA2 activ: 4

How did COC(=O)C1C(c2ccccc2)NC(=O)NC1(O)C(F)(F)Cl (stereo not drawn) do in these assays?
hgDAF12 agonist: -1; hcDAF12 agonist: 0; DAX1 inh-1: 1; DAX1 inh-2: 4.7*; ssDAF-12 act: -1; SMARCA2 activ: 0

How did CCc1ccc2oc(C(=O)Nc3cccnc3)c(C)c2c1 do in these assays?
DAX1 inh-2: 5.1*

How did O=C(Nc1cc(Oc2ccc(Cl)cc2)cc([N+](=O)[O-])c1)c1ccco1 do in these assays?
hgDAF12 agonist: -2; hcDAF12 agonist: 5.6*; DAX1 inh-1: 0; DAX1 inh-2: -1; ssDAF-12 act: -1; SMARCA2 activ: -2

Results for O=C(C[C@H]1C[C@H](C(=O)N2CCOCC2)[C@@]2(CCC3CCCC3)c3[nH]c4ccc(Cl)cc4c3CCN2C1=O)NCCN1CCOCC1 ?
hgDAF12 agonist: -1; hcDAF12 agonist: 0; DAX1 inh-1: 0; DAX1 inh-2: 1; ssDAF-12 act: -1; SMARCA2 activ: -6

What do the screens show for `CCCc1nnc(NC(=O)CCC(=O)N2CCN(S(=O)(=O)c3ccc(C)cc3)CC2)s1`?
hgDAF12 agonist: 0; hcDAF12 agonist: -2; DAX1 inh-1: -1; DAX1 inh-2: -2; ssDAF-12 act: 1.1*; SMARCA2 activ: -1

How did Cc1ccnc2nc(C(=O)Nc3nc(-c4ccccn4)cs3)nn12 do in these assays?
hgDAF12 agonist: -1; hcDAF12 agonist: -1; DAX1 inh-1: 0; DAX1 inh-2: 8.3*; ssDAF-12 act: -1; SMARCA2 activ: -4

Results for COc1ccccc1/C=C/C=N/n1c(-c2cc(C)[nH]n2)n[nH]c1=S ?
hgDAF12 agonist: -2; hcDAF12 agonist: -2; DAX1 inh-1: 1; DAX1 inh-2: 0; ssDAF-12 act: 0; SMARCA2 activ: -2

What do the screens show for `Cc1nc2cc(-c3cccc(F)c3)nn2c(N2CCN(C(=O)c3ccco3)CC2)c1C`?
hgDAF12 agonist: 4; hcDAF12 agonist: 5.8*; DAX1 inh-1: 0; DAX1 inh-2: 0; ssDAF-12 act: 1; SMARCA2 activ: 4

How did CCOC(=O)/C(C#N)=C/C1=C(N2CCOCC2)C(C)(C)OCC1 do in these assays?
hgDAF12 agonist: 0; hcDAF12 agonist: 0; DAX1 inh-1: 1; DAX1 inh-2: 4.3*; ssDAF-12 act: -1; SMARCA2 activ: -3

Results for c1ccc(-c2nc(-c3cccnc3)cs2)cc1 ?
hgDAF12 agonist: 5; hcDAF12 agonist: 3; DAX1 inh-1: 1; DAX1 inh-2: 1; ssDAF-12 act: 0; SMARCA2 activ: 7

Screening results as filed in PubChem BioAssay.
